Drawing on PubChem BioAssay, this text covers composite z-score for 10 compounds.

The target of the assay is Torsin-1A (Homo sapiens) (UniProt O14656). Description: torsin A binders from cell lysate, primary screen, small-molecule microarray, wild-type, 635/667 nm (AID 1149). To be noted: COS7 hTOR1A-WT lysate, 635 nm fluorescence, higher = more signal.
Torsin-1A (Homo sapiens), sequence (O14656 whole entry, looked up): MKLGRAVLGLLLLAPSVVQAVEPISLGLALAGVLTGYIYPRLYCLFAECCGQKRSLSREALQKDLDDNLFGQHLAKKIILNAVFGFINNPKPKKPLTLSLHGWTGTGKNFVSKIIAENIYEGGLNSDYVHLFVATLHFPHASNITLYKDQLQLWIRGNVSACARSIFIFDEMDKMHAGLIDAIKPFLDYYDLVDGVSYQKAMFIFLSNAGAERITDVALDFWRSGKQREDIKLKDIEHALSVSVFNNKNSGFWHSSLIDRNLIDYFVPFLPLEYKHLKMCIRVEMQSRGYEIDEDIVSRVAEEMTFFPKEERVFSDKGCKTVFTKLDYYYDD
On to `CC(C)N1C(=O)c2ccccc2[C@](C)(C(=O)NCCCN(C)C)[C@@H]1c1ccc(CO)cc1`, for which the composite z-score worked out at 3.98.

Regarding `CC(=O)NCCCC[C@@H]1NC(=O)[C@@H]2C[C@H](C(=O)NCCCCCC[N+](C)(C)C)[C@H](c3cccc(OCCO)c3)N2C1=O`, the composite z-score was determined as 0.964.

`CCCCN1CC=CC23O[C@@H]4C=CCCOC(=O)C4[C@H]2C(=O)N(CCCO)[C@@H]3C1=O` (stereo not given in full): the composite z-score was -0.387.

As to `C=CCC(OC(C)=O)[C@@H]1[C@@H](N(Cc2cc3ccccc3o2)C(=O)c2cccc3ccccc23)c2cc(OCCCO)ccc2N1C(=O)Cc1ccc(OC)cc1` (stereo not given in full), the composite z-score is 0.175.

For the compound `C=CCN1C(=O)[C@]2(COC(c3ccc(OCCCO)cc3)=N2)Cc2ccccc21`, the composite z-score was determined as 0.689.

The compound `C=C[C@H](C)[C@H](OC(=O)Nc1ccc(OC)cc1)c1ccc(O)c2ccccc12` came in with a composite z-score of 0.822.

`COc1ccccc1CN1C(=O)c2ccccc2[C@](Cc2ccccc2I)(C(=O)NC2CC2)[C@@H]1c1ccc(CO)cc1` yielded a composite z-score of 0.427.

Compound `C=CC[C@@]1(C(N)=O)N=C(c2ccc(OCCCO)cc2)O[C@@H]1c1ccccc1N=[N+]=[N-]` registered a composite z-score of 1.02.

For the compound `CCN(CC)c1ccc(N2CC=CC34O[C@@H]5C=CCOC(=O)[C@@H]5[C@H]3C(=O)N(CCCCCO)[C@@H]4C2=O)cc1` (stereo not given in full), the composite z-score turned out to be 1.03.

Turning to `COCCOC(=O)N1C(=O)[C@@]2(c3cc(C#CCC(C(=O)OC)C(=O)OC)ccc31)[C@H](c1ccc(OCCO)cc1)N1[C@H](c3ccccc3)[C@H](c3ccccc3)OC(=O)[C@H]1[C@@H]2C(=O)NC[C@H](O)c1ccccc1`, the composite z-score was 1.72.
